The values that follow come from the supplement of paper PMC12350171.

Where a name gives a salt, the structure may show the parent alone. Unmarked numbers belong to inactive results.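 Rule for the calls: active = AUC significantly below DMSO controls by Student t-fit with adjusted P under 0.01; inactive = not significantly reduced.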

The subject of this assay is Haemophilus parainfluenzae. As to the kind of experiment: growth AUC normalised to DMSO control (fraction of control); higher = less growth inhibition, active = hit call of the paper. The note with it: 20 µM. An outline of the steps:
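Hemin and NAD were added to the medium for Haemophilus parainfluenzae. All pathogens, after two anaerobic passages, were inoculated at a starting OD578 of 0.01 into pre-reduced mGAM plates with 20 μM compound and 1% DMSO under breathable seals, and OD578 was read hourly for 24 h in three biological replicates. AUC of each growth curve was obtained with the trapezoidal rule up to the exponential-to-stationary transition and normalised to DMSO controls from the same plate.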
With `COC(=O)C1=C(C#N)NC(C)=C(C(=O)OC(C)C)C1c1cccc([N+](=O)[O-])c1` (centres undefined) [Nilvadipine], the “growth AUC normalised to DMSO control” value is 0.985.

Regarding `CN(C)CCCSC(=N)N` [Dimaprit dihydrochloride], the “growth AUC normalised to DMSO control” value is 1.01. Take `O=C(CCCN1CCC(O)(c2ccc(Cl)cc2)CC1)c1ccc(F)cc1` [Haloperidol]: the “growth AUC normalised to DMSO control” value is 0.951. Turning to `CC(=O)Nc1c(I)c(C(=O)N[C@H]2C(O)O[C@H](CO)[C@@H](O)[C@@H]2O)c(I)c(N(C)C(C)=O)c1I` (some centres undefined) [Metrizamide], the “growth AUC normalised to DMSO control” value was 0.984. For `CCCC(=O)Nc1ccc(OCC(O)CNC(C)C)c(C(C)=O)c1` (centres undefined) [Acebutolol hydrochloride] the value was 1.03; for `Nc1nc(=S)c2ncn([C@@H]3O[C@H](CO)[C@@H](O)[C@H]3O)c2[nH]1` [Thioguanosine], 0.973; for `Clc1ccc(CCC(Cn2ccnc2)Sc2c(Cl)cccc2Cl)cc1` (centres undefined) [Butoconazole nitrate], 0.97. For the compound `C[N+]1(CCCCC[N+]2(C)CCCC2)CCCC1` [Pentolinium bitartrate], the “growth AUC normalised to DMSO control” value was 0.96. For `CCCCC(=O)O[C@H]1CC[C@H]2[C@@H]3CCc4cc(O)ccc4[C@H]3CC[C@]12C` [Estradiol Valerate], the “growth AUC normalised to DMSO control” value was 1.06. Take `CN(C)CC/C=C1\c2ccccc2CSc2ccccc21` [Dosulepin hydrochloride]: the “growth AUC normalised to DMSO control” value was 0.865. As to `C#C[C@]1(O)CC[C@H]2[C@@H]3CCc4cc(O)ccc4[C@H]3CC[C@@]21C` [Ethinylestradiol], the “growth AUC normalised to DMSO control” value is 1.04. In the case of `NCC[C@H](O)C(=O)N[C@@H]1C[C@H](N)[C@@H](O[C@H]2O[C@H](CN)[C@@H](O)[C@H](O)[C@H]2O)[C@H](O)[C@H]1O[C@H]1O[C@H](CO)[C@@H](O)[C@H](N)[C@H]1O` [Amikacin hydrate], the “growth AUC normalised to DMSO control” value is 0.0269 (active). In the case of `Cc1cccc(Nc2ccccc2C(=O)O)c1C` [Mefenamic acid], the “growth AUC normalised to DMSO control” value was 0.946.

As to `CCOC(=O)[C@H](CCc1ccccc1)N[C@@H](C)C(=O)N1Cc2ccccc2C[C@H]1C(=O)O` [Quinapril hydrochloride], the “growth AUC normalised to DMSO control” value is 0.952.
